Assay results: PubChem BioAssay (EPA / NIEHS)
The source made the active and inactive calls. Rule for the calls: active = hit-call score of the fitted dose curve at least 0.9, where 1 is the maximum; inactive = score below 0.9.

Legend:
[1] = read-out: Human Leukocyte Antigen - DR isotype (HLADR), HLA-DRA (gene 3122); assay: BSK_CASM3C_HLADR: BioMAP Diversity Plus: CASM3C Assay for Human Leukocyte Antigen - DR isotype (HLADR) Biomarker Activity (AID 2283043); settings: primary human coronary artery smooth muscle cells; actives raise or lower the signal;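 note: cell-surface HLA-DR protein level quantified by ELISA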
[2] = read-out: Macrophage colony-stimulating factor (MCSF), CSF1 (gene 1435); assay: BSK_CASM3C_MCSF: BioMAP Diversity Plus: CASM3C Assay for Macrophage colony-stimulating factor (MCSF) Biomarker Activity (AID 2283044); settings: primary human coronary artery smooth muscle cells; actives raise or lower the signal;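 note: M-CSF protein amount quantified by ELISA after 24 h exposure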
[3] = read-out: Low-density lipoprotein receptor (LDLR), LDLR (gene 3949); assay: BSK_CASM3C_LDLR: BioMAP Diversity Plus: CASM3C Assay for Low-density lipoprotein receptor (LDLR) Biomarker Activity (AID 2283045); settings: primary human coronary artery smooth muscle cells; actives raise or lower the signal;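 note: LDLR protein level on the cell surface quantified by ELISA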
[4] = read-out: Monocyte Chemoattractant Protein-1 (MCP1), CCL2 (gene 6347); assay: BSK_CASM3C_MCP1: BioMAP Diversity Plus: CASM3C Assay for Monocyte Chemoattractant Protein-1 (MCP1) Biomarker Activity (AID 2283046); settings: primary human coronary artery smooth muscle cells; actives raise or lower the signal;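 note: MCP-1 level quantified by ELISA 24 h after dosing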
[5] = BSK_CASM3C_Proliferation: Cell Proliferation Assessment in the BioMAP Diversity Plus: CASM3C Assay (AID 2283047); settings: primary human coronary artery smooth muscle cells;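 note: sulforhodamine B total protein stain as relative cell number at 560 nm; sub-confluent cells exposed 48 h before staining; fitted both ways against DMSO so gain or loss of cell number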
[6] = read-out: Monokine induced gamma interferon (MIG), CXCL9 (gene 4283); assay: BSK_CASM3C_MIG: BioMAP Diversity Plus: CASM3C Assay for Monokine induced gamma interferon (MIG) Biomarker Activity (AID 2283048); settings: primary human coronary artery smooth muscle cells; actives raise or lower the signal;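 note: MIG protein level measured by ELISA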
[7] = read-out: serum amyloid A (SAA), SAA1 (gene 6288); assay: BSK_CASM3C_SAA: BioMAP Diversity Plus: CASM3C Assay for serum amyloid A (SAA) Biomarker Activity (AID 2283049); settings: primary human coronary artery smooth muscle cells; actives raise or lower the signal;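 note: SAA protein level quantified by ELISA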
[8] = BSK_CASM3C_SRB: Viability Assessment in the BioMAP Diversity Plus: CASM3C Assay (AID 2283050); settings: primary human coronary artery smooth muscle cells;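 note: total protein by SRB staining as cytotoxicity measure in parallel cultures; cells exposed to compound for 24 h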
[9] = read-out: Thrombomodulin, THBD (gene 7056); assay: BSK_CASM3C_Thrombomodulin: BioMAP Diversity Plus: CASM3C Assay for Thrombomodulin Biomarker Activity (AID 2283051); settings: primary human coronary artery smooth muscle cells; actives raise or lower the signal;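 note: thrombomodulin protein level measured by ELISA 24 h after dosing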
[10] = read-out: Tissue Factor, F3 (gene 2152); assay: BSK_CASM3C_TissueFactor: BioMAP Diversity Plus: CASM3C Assay for Tissue Factor Biomarker Activity (AID 2283052); settings: primary human coronary artery smooth muscle cells; actives raise or lower the signal;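 note: cell surface tissue factor protein level read by ELISA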
[11] = read-out: Interferon-gamma inducible Protein 10 (IP10), CXCL10 (gene 3627); assay: BSK_hDFCGF_IP10: BioMAP Diversity Plus: hDFCGF Assay for Interferon-gamma inducible Protein 10 (IP10) Biomarker Activity (AID 2283053); settings: primary human foreskin fibroblasts; actives raise or lower the signal
Summary of the method: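 ELISA read-out of IP-10 (CXCL10) from primary human skin fibroblasts, 24 h after compound addition. Gain or loss of signal versus DMSO baseline, bidirectional curve fitting.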

[12] = read-out: Urokinase-type plasminogen activator receptor (uPAR), PLAUR (gene 5329); assay: BSK_CASM3C_uPAR: BioMAP Diversity Plus: CASM3C Assay for Urokinase-type plasminogen activator receptor (uPAR) Biomarker Activity (AID 2283054); settings: primary human coronary artery smooth muscle cells; actives raise or lower the signal;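 note: cell-surface uPAR protein level quantified by ELISA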
[13] = read-out: Vascular cell adhesion molecule 1 (VCAM1), VCAM1 (gene 7412); assay: BSK_CASM3C_VCAM1: BioMAP Diversity Plus: CASM3C Assay for Vascular cell adhesion molecule 1 (VCAM1) Biomarker Activity (AID 2283055); settings: primary human coronary artery smooth muscle cells; actives raise or lower the signal;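 note: VCAM-1 protein level quantified by ELISA on the cells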
[14] = read-out: Collagen III, COL3A1 (gene 1281); assay: BSK_hDFCGF_CollagenIII: BioMAP Diversity Plus: hDFCGF Assay for Collagen III Biomarker Activity (AID 2283056); settings: primary human foreskin fibroblasts; actives raise or lower the signal
Summary of the method: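 ELISA read-out of collagen III from human skin fibroblast cultures sampled 24 h post-dosing. Values were derived by bidirectional fitting relative to the DMSO vehicle control.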

[15] = read-out: Epidermal growth factor receptor (EGFR), EGFR (gene 1956); assay: BSK_hDFCGF_EGFR: BioMAP Diversity Plus: hDFCGF Assay for Epidermal growth factor receptor (EGFR) Biomarker Activity (AID 2283057); settings: primary human foreskin fibroblasts; actives raise or lower the signal
Summary of the method: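 ELISA readout of EGFR on human dermal fibroblasts (primary foreskin cells), 24 h post-dosing; bidirectional curve fit vs DMSO baseline, gain or loss of signal scored.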

[16] = read-out: Interleukin-8 (IL8), CXCL8 (gene 3576); assay: BSK_hDFCGF_IL8: BioMAP Diversity Plus: hDFCGF Assay for Interleukin-8 (IL8) Biomarker Activity (AID 2283058); settings: primary human foreskin fibroblasts; actives raise or lower the signal
Summary of the method: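 Cells used are human skin primary fibroblasts. Chemical is added, cultures run 24 h, then IL-8 is quantified by ELISA, and gain or loss versus DMSO control is fitted in both directions.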

[17] = read-out: Macrophage colony-stimulating factor (MCSF), CSF1 (gene 1435); assay: BSK_hDFCGF_MCSF: BioMAP Diversity Plus: hDFCGF Assay for Macrophage colony-stimulating factor (MCSF) Biomarker Activity (AID 2283060); settings: primary human foreskin fibroblasts; actives raise or lower the signal
Summary of the method: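 Primary human foreskin fibroblasts dosed with chemical; 24 h later, M-CSF quantified by ELISA; curves fitted in both directions vs DMSO negative control.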

[18] = BSK_hDFCGF_SRB: Viability Assessment in the BioMAP Diversity Plus: hDFCGF Assay (AID 2283061); settings: primary human foreskin fibroblasts;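 note: cells exposed to compound for 24 h before the read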
Summary of the method: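 Readout is SRB absorbance at 560 nm, reflecting total protein in parallel cultures of human foreskin fibroblasts harvested 24 h after chemical dosing. Activity was fitted bidirectionally relative to DMSO.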

[19] = read-out: TIMP metallopeptidase inhibitor 1 (TIMP1), TIMP1 (gene 7076); assay: BSK_hDFCGF_TIMP1: BioMAP Diversity Plus: hDFCGF Assay for TIMP metallopeptidase inhibitor 1 (TIMP1) Biomarker Activity (AID 2283062); settings: primary human foreskin fibroblasts; actives raise or lower the signal
Summary of the method: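 Human skin fibroblasts (primary), hDFCGF system; compound exposure 24 h; TIMP-1 by ELISA; bidirectional fit vs DMSO negative control; overt cytotoxicity by SRB in parallel wells.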

[20] = BSK_hDFCGF_Proliferation: Cell Proliferation Assessment in the BioMAP Diversity Plus: hDFCGF Assay (AID 2283059); settings: primary human foreskin fibroblasts;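 note: curves fitted for both rise and fall of signal versus DMSO baseline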
Summary of the method: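 Primary human foreskin fibroblasts, sub-confluent; […]; 10% TCA fix, 0.1% SRB stain, A560 total protein. Gain/loss fitted bidirectionally vs DMSO control.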

On1ccccc1=S
AC50 [1]: 27.7 µM (active)
AC50 [2]: 33.7 µM (active)
AC50 [3]: 11.7 µM (active)
AC50 [4]: 32.1 µM (active)
AC50 [5]: 6.45 µM (active)
outcome [6]: inactive
outcome [7]: inactive
AC50 [8]: 26.8 µM (active)
AC50 [9]: 0.878 µM (active)
outcome [10]: inactive
AC50 [11]: 0.422 µM (active)
AC50 [12]: 25.6 µM (active)
outcome [13]: inactive
AC50 [14]: 1.41 µM (active)
outcome [15]: inactive
AC50 [16]: 0.791 µM (active)
AC50 [17]: 0.892 µM (active)
AC50 [18]: 1.74 µM (active)
AC50 [19]: 1.4 µM (active)

Cc1ccc(S(=O)(=O)O)cc1C
outcome [1]: inactive
outcome [2]: inactive
outcome [3]: inactive
outcome [4]: inactive
outcome [5]: inactive
outcome [6]: inactive
outcome [7]: inactive
outcome [8]: inactive
outcome [9]: inactive
outcome [10]: inactive
outcome [11]: inactive
outcome [12]: inactive
outcome [13]: inactive
outcome [14]: inactive
outcome [16]: inactive
outcome [20]: inactive
outcome [17]: inactive
outcome [18]: inactive
outcome [19]: inactive

CC/C(=C\C(=N/O)C(N)=O)C(C)[N+](=O)[O-] (centres undefined)
AC50 [1]: 22.3 µM (active)
outcome [2]: inactive
outcome [3]: inactive
outcome [4]: inactive
outcome [5]: inactive
outcome [6]: inactive
outcome [7]: inactive
outcome [8]: inactive
outcome [9]: inactive
outcome [10]: inactive
outcome [11]: inactive
outcome [12]: inactive
outcome [13]: inactive
outcome [14]: inactive
outcome [15]: inactive
outcome [16]: inactive
outcome [17]: inactive
outcome [18]: inactive
outcome [19]: inactive

CCC(C)(C)C(=O)O[C@H]1C[C@@H](C)C=C2C=C[C@H](C)[C@H](CC[C@@H]3C[C@@H](O)CC(=O)O3)[C@H]21
AC50 [1]: 20 µM (active)
AC50 [2]: 20 µM (active)
AC50 [3]: 20 µM (active)
AC50 [4]: 32.3 µM (active)
AC50 [5]: 2.18 µM (active)
outcome [6]: inactive
outcome [7]: inactive
AC50 [8]: 18.3 µM (active)
AC50 [9]: 0.336 µM (active)
AC50 [10]: 3.97 µM (active)
AC50 [11]: 31.4 µM (active)
AC50 [12]: 29.2 µM (active)
AC50 [13]: 29.8 µM (active)
AC50 [14]: 33.3 µM (active)
AC50 [16]: 29.5 µM (active)
AC50 [20]: 13.9 µM (active)
AC50 [17]: 26.3 µM (active)
AC50 [18]: 25.8 µM (active)
AC50 [19]: 34.2 µM (active)

COC(=O)CC(=O)OC
outcome [1]: inactive
outcome [2]: inactive
outcome [3]: inactive
outcome [4]: inactive
outcome [5]: inactive
outcome [6]: inactive
outcome [7]: inactive
outcome [8]: inactive
outcome [9]: inactive
outcome [10]: inactive
outcome [11]: inactive
outcome [12]: inactive
outcome [13]: inactive
outcome [14]: inactive
outcome [15]: inactive
outcome [16]: inactive
outcome [17]: inactive
outcome [18]: inactive
outcome [19]: inactive

COc1cccc(-c2ccc(/C=C\CN3CCCCCC3)cc2Cl)c1
AC50 [1]: 29.5 µM (active)
AC50 [2]: 29.4 µM (active)
AC50 [3]: 4.74 µM (active)
outcome [4]: inactive
AC50 [5]: 29.8 µM (active)
outcome [6]: inactive
AC50 [7]: 32 µM (active)
AC50 [8]: 25 µM (active)
outcome [9]: inactive
outcome [10]: inactive
AC50 [11]: 27.3 µM (active)
AC50 [12]: 25.9 µM (active)
outcome [13]: inactive
AC50 [14]: 12.1 µM (active)
AC50 [16]: 34.1 µM (active)
AC50 [20]: 3.59 µM (active)
AC50 [17]: 22.4 µM (active)
AC50 [18]: 27.2 µM (active)
AC50 [19]: 29.1 µM (active)
